The nature of assay [1]: qHTS assay for small molecule agonists of the p53 signaling pathway (AID 651631; calls by dose curve; further: nearly all actives have a fitted effect of over 15% in size; further: potency means the concentration at half of the fitted maximal effect). The essentials: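 Stably transfected HCT-116 cells (beta-lactamase behind p53 response elements) get compounds after a 5 h settling period; 16 h later at 37 °C, FRET substrate is loaded and fluorescence read after 2 h.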
Background: Quantitative high-throughput screening tests each substance at several concentrations.

A short description of assay [2]: qHTS assay for small molecule agonists of the p53 signaling pathway - cell viability (AID 651633; calls by dose curve;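 further: p53RE-bla HCT reporter cells with a stable beta-lactamase p53 reporter; series mostly up to about 83 µM; nearly all actives have a fitted effect of over 30% in size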). The essentials: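 p53RE-bla cells, seeded at 4,000 per well and rested 5 h at 37 C/5% CO2, received compounds in DMSO for 16 h at 37 C. CellTiter-Glo was then added, and luminescence was read after 30 min at room temperature to gauge cytotoxicity.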
A short description of assay [3]: qHTS assay to test for compound auto fluorescence at 590 nm (red) in HEK293 cells (AID 720679). In a few lines: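 Red-channel autofluorescence (Ex/Em 540/590 nm; Rose Bengal sodium reference) was measured after overnight 37C, 5% CO2 exposure of attached HEK293 cells, 2,000 per well in medium with 10% dialyzed FBS.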
The nature of assay [4]: qHTS assay to test for compound auto fluorescence at 535 nm (green) in HEK293 cells (AID 720680).
A short description of assay [5]: qHTS assay to test for compound auto fluorescence at 590 nm (red) in HepG2 cell free culture (AID 720684). The essentials:
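Ex 540 / Em 590 nm read of compound in cell-free MEM (10% FBS). Rose Bengal sodium reference.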

Assay [6] is described as follows: qHTS assay for identifying genotoxic compounds that show differential cytotoxicity against isogenic chicken DT40 cell lines with known DNA damage response pathways - wild type cell line (AID 743012). Further: nearly all actives have a fitted effect of over 60% in size. Further: potency means the concentration at half of the fitted maximal effect. In a few lines:
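Viability of DNA repair-proficient chicken DT40 cells was assessed by CellTiter-Glo luminescence following 40 h compound exposure at 37 C/5% CO2.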

Assay [7] in a line: qHTS assay for identifying genotoxic compounds that show differential cytotoxicity against isogenic chicken DT40 cell lines with known DNA damage response pathways - Rev3 mutant cell line (AID 743014). Further: nearly all actives have a fitted effect of over 55% in size. Further: potency means the concentration at half of the fitted maximal effect.
Assay [8] can be described thus: qHTS assay to identify small molecule antagonists of the androgen receptor (AR) signaling pathway - cell viability counter screen (AID 743033; further: nearly all actives have a fitted effect of over 45% in size).
Assay [9] can be described thus: qHTS assay to identify small molecule antagonists of the thyroid receptor (TR) signaling pathway - cell viability counter screen (AID 743064). Further: nearly all actives have a fitted effect of over 50% in size. Further: potency means the concentration at half of the fitted maximal effect. In a few lines:
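Counter screen for cytotoxicity: compound plus T3 (1 nM final) on GH3.TRE-Luc cells, 23.5 h at 37 °C, then fluorescence viability readout with CellTiter-Fluor.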

The target in assay [10] is Estrogen receptor (Homo sapiens) (UniProt P03372). The assay is described as follows: qHTS assay to identify small molecule agonists of the estrogen receptor alpha (ER-alpha) signaling pathway (AID 743075; calls by dose curve;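 further: HEK293 GripTite cells with ER-alpha and UAS-driven beta-lactamase reporter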).
Estrogen receptor (Homo sapiens), sequence (P03372 whole entry, looked up): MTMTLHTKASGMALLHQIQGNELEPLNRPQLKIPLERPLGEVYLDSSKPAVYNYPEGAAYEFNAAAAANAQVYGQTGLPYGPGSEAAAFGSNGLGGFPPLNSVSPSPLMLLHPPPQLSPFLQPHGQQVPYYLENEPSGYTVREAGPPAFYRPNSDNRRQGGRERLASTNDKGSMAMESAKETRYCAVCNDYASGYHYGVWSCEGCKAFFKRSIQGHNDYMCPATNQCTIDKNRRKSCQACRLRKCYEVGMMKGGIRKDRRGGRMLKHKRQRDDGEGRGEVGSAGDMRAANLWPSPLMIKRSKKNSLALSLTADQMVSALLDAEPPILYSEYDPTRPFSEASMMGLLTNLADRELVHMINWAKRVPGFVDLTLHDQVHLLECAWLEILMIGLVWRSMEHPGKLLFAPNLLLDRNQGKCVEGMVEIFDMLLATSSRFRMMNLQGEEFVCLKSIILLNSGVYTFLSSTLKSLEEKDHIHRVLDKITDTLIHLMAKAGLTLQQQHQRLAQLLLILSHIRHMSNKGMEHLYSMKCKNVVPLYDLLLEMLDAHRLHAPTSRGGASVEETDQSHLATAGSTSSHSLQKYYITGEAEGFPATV
The target is the same in assay [11]. As to the kind of experiment: qHTS assay to identify small molecule agonists of the estrogen receptor alpha (ER-alpha) signaling pathway using the BG1 cell line (AID 743079). Further: nearly all actives have a fitted effect of over 20% in size. Further: potency means the concentration at half of the fitted maximal effect.
Assay [12] can be described thus: qHTS assay to identify small molecule antagonists of the estrogen receptor alpha (ER-alpha) signaling pathway using the BG1 cell line (AID 743080; calls by dose curve;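 further: BG1 cells stimulated with 17beta-estradiol alongside compound; series mostly up to about 70 µM; nearly all actives have a fitted effect of over 25% in size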). The essentials:
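Luciferase inhibition measured with ONE-Glo after 30 min at RT in BG1Luc4E2 cells given test compounds and 17beta-estradiol for 21.5 h at 37 C; CellTiter-Fluor viability read in the same wells beforehand.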

Assay [13] is described as follows: qHTS assay to identify small molecule that activate the aryl hydrocarbon receptor (AhR) signaling pathway - cell viability counter screen (AID 743086). Further: nearly all actives have a fitted effect of over 45% in size. Further: potency means the concentration at half of the fitted maximal effect. In a few lines: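 HepG2-AhR-luc (HG2L7.5c1) cells, 4000/well, were preincubated 5 h at 37C, exposed to compound in qHTS format for 24 hr at 37C, then given CellTiter-Fluor for 30 min; viability was read as fluorescence in the reporter wells.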

The target in assay [14] is Peroxisome proliferator-activated receptor gamma (Homo sapiens) (UniProt P37231). The assay is described as follows: qHTS assay to identify small molecule agonists of the peroxisome proliferator-activated receptor gamma (PPARg) signaling pathway (AID 743094; active means well fitted activation curve with a large enough effect in the signal ratio in the repeat runs, not every such curve was filed as active; the % refers to the signal ratio). In a few lines:
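Agonism was assessed in a beta-lactamase reporter system, HEK293H cells with a stably integrated UAS-bla construct under PPARg control; the 17 h treatment at 37C preceded a 1 h room-temperature FRET substrate read.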

The nature of assay [15]: qHTS assay to test for compound auto fluorescence at 460 nm (blue) in HEK293 cells (AID 720678). The essentials:
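Blue-channel (Ex/Em 405/460 nm) intensity measured in HEK293 cultures after overnight compound exposure at 37C; signal expressed relative to triamterene. Cells plated 2,000 per well in 10% dialyzed FBS medium and allowed 4-5 hr to attach.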

Assay [16] addresses Glucocorticoid receptor (Homo sapiens) (UniProt P04150). As to the kind of experiment: qHTS assay to identify small molecule agonists of the glucocorticoid receptor (GR) signaling pathway (AID 720691; active means well fitted activation curve with a large enough effect in the signal ratio in the repeat runs, not every such curve was filed as active; the % refers to the signal ratio). In a few lines: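 Compounds in DMSO, alongside positive controls, were added to GR-bla HeLa reporter cells and incubated 18 h at 37 C; GRE-driven beta-lactamase was detected by fluorescence after 2 h with FRET substrate at room temperature.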

Assay [17] is described as follows: qHTS assay to identify small molecule antagonists of the androgen receptor (AR) signaling pathway using the MDA cell line - cell viability counter screen (AID 743041; further: nearly all actives have a fitted effect of over 45% in size). In a few lines: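 In this qHTS counter assay, fluorescence intensity after CellTiter-Fluor addition indicated viability of MDA-kb2 AR-luc cells given compounds and R1881 for 16 h at 37C.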
Assay [18] deals with Nuclear receptor subfamily 1 group I member 2 (Rattus norvegicus) (UniProt Q9R1A7). The assay is described as follows: Rat pregnane X receptor (rPXR) activation by small molecules, qHTS assay (AID 1346983). Further: nearly all actives have a fitted effect of over 20% in size. To be noted: rPXR luciferase reporter cells, One-Glo luminescence, 24 h; max activation: stronger effect = higher value. The essentials:
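Cell-based rPXR luciferase reporter assay, 2,000 cells per well, rested 5hr at 37 C before compound addition in DMSO, then 24 hr at 37 C. One-Glo reagent was added and luminescence read after 30 min at room temperature.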

Assay [19] has as its target Nuclear receptor subfamily 1 group I member 2 (Homo sapiens) (UniProt O75469). The assay is described as follows: Human pregnane X receptor (PXR) activation by small molecules, qHTS assay (AID 1346985). Further: nearly all actives have a fitted effect of over 40% in size. The essentials:
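DPX-2 cells (HepG2 co-transfected with a PXR response element and a CYP3A4-promoter luciferase construct) were seeded at 2,000 per well, rested 5 hr at 37C, then exposed to DMSO-dissolved compounds for 24 hr. Activation was read as luciferase luminescence.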

For assay [20] the target is unchanged. As to the kind of experiment: CYP3A4 induction through human pregnane X receptor (PXR) by small molecules, qHTS assay (AID 1346984). Further: nearly all actives have a fitted effect of over 40% in size. The essentials: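 Cells (DPX-2; HepG2 with PXR element plus CYP3A4-promoter luciferase) settled 5hr, then were treated 24hr at 37C. A 3hr, 3uM-final Luciferin-IPA step preceded luminescence measurement with One-Glo.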

Each structure is given as a SMILES string. Values without a mark were called inactive. Results filed as inconclusive are left out. The source made the active and inactive calls. Unless noted, the call rests on the fitted dose curve; in most records, active means well fitted curve in the direction sought with a large enough effect in the repeat runs; inconclusive means weak or mixed curves; inactive means no such curve, though single readings can be large; an effect the other way counts as inactive or inconclusive.

Potency, outcome and max activation data for 8 compounds are collected here from PubChem BioAssay (Tox21).
On the % scale 0 is the no-effect control and ±100 the full control effect.

Peroxisome proliferator-activated receptor gamma (Homo sapiens), sequence (P37231 whole entry, looked up): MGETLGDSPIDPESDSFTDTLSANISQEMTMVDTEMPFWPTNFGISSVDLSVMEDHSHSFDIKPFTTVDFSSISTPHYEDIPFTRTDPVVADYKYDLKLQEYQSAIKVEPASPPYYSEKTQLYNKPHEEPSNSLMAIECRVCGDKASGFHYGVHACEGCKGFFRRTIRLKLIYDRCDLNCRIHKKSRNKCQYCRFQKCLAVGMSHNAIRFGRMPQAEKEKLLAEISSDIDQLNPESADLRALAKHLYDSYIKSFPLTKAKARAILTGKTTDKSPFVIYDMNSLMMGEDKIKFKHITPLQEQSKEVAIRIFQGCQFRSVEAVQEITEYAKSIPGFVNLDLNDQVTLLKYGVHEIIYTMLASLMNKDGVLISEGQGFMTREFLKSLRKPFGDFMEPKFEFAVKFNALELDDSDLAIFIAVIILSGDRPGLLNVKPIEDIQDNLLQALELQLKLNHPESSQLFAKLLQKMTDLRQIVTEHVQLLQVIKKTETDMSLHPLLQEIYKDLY
Glucocorticoid receptor (Homo sapiens), sequence (P04150 whole entry, looked up): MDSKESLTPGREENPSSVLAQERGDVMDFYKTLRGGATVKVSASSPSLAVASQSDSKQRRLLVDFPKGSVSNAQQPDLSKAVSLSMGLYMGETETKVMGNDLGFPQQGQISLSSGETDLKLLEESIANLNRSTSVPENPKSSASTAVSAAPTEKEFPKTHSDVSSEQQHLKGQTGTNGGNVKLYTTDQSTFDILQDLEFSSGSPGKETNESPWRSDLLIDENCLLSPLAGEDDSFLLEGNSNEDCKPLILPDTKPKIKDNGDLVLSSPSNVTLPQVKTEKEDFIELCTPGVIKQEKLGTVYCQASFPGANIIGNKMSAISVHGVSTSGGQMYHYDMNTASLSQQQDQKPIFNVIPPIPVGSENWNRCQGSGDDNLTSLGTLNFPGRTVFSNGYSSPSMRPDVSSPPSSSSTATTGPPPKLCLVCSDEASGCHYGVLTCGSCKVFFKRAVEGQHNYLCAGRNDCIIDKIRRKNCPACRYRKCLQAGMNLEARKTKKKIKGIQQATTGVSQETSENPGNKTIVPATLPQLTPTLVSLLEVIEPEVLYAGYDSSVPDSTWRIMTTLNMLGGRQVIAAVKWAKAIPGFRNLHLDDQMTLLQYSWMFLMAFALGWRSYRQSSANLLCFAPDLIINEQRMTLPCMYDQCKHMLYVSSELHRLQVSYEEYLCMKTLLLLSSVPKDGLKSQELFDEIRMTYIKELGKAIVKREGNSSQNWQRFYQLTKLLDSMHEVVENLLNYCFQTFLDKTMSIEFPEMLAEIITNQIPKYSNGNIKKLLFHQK
Nuclear receptor subfamily 1 group I member 2 (Rattus norvegicus), sequence (Q9R1A7 whole entry, looked up): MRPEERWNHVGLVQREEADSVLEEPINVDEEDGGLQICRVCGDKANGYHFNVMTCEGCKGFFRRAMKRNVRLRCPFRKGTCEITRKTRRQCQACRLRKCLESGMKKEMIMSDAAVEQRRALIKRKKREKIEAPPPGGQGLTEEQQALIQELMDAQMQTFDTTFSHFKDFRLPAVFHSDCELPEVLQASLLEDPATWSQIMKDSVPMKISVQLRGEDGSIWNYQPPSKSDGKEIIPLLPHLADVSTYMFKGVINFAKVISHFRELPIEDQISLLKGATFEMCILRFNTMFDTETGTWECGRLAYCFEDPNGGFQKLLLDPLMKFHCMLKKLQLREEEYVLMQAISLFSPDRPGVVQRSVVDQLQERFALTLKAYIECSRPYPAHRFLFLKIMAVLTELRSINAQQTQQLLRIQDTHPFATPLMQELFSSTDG

Regarding `CC(C)=CCN1CC[C@]2(C)c3cc(O)ccc3C[C@H]1[C@H]2C`, the Potency result in [1], in assay [2], in assay [4], in assay [8], in assay [9] and in assay [10] was “inactive” each time. Besides, the Potency result in assay [12], in assay [13] and in [14] was “inactive” in each case. In addition, the call in assay [3] and in [5] was inactive. Further, the Potency is 24.3 µM (active) in assay [6], 27.3 µM (active) in assay [7] and 30.6 µM (active) in assay [11].

On to `COc1cc([C@@H]2c3cc4c(cc3[C@@H](O)[C@H]3COC(=O)[C@H]23)OCO4)cc(OC)c1O`, for which the Potency was 0.168 µM (active) in assay [1], 0.266 µM (active) in assay [7], 10.6 µM (active) in [9] and 29.8 µM (active) in assay [13]. In addition, the Potency entry in assay [15], in assay [4], in assay [16] and in [11] was “inactive” in each case. The compound was classed as inactive in assay [3] and in assay [5].

For `C#CCN1CC(=O)N(COC(=O)C2C(C=C(C)C)C2(C)C)C1=O` (centres undefined), the Potency entry in assay [1], in assay [2], in assay [15], in assay [4], in assay [16] and in [6] was “inactive” each time. The Potency entry in assay [7], in assay [8], in assay [17], in assay [9], in [10] and in assay [11] was “inactive” throughout. The Potency entry in assay [12], in assay [13], in assay [14] and in assay [19] was “inactive” in each case. The outcome in assay [5] was inactive. Also, the max activation in assay [18] was 7.13%.

As for `CN[C@@H](C)Cc1ccccc1`, the Potency result in assay [1], in assay [2], in assay [15], in [6], in assay [7] and in [17] was “inactive” each time. Moreover, in [9], the Potency result was “inactive”. Moreover, the compound was called inactive in assay [3].

In the case of `C=C[C@H]1CN2CC[C@H]1C[C@H]2[C@H](OC(=O)OCC)c1ccnc2ccc(OC)cc12`, the Potency entry in [1], in [2], in assay [15], in assay [16], in assay [8] and in assay [17] was “inactive” in each case. In addition, the Potency result in assay [14] and in assay [20] was “inactive” throughout. In [3], the call was inactive.

On to `Cc1cc(C)cc(C(=O)OC2C[C@H]3CC[C@@H](C2)N3C)c1` (some centres undefined), for which the Potency result in assay [2], in assay [15], in assay [4], in [16], in assay [8] and in [17] was “inactive” in each case. The Potency result in [10], in [11] and in [12] was “inactive” throughout. For the same compound, the result in assay [3] and in assay [5] was inactive. For the same compound, the Potency in [6] is 2.98 µM (active); in assay [7], 1.88 µM (active). Further, in [18], the max activation is -1.64%.

Take `CC(C)[C@H]1C(=O)N2CCC[C@H]2[C@]2(O)O[C@](NC(=O)[C@@H]3C[C@@H]4c5cccc6[nH]cc(c56)C[C@H]4N(C)C3)(C(C)C)C(=O)N12`: the Potency entry in assay [1], in assay [2], in [4], in assay [8], in assay [10] and in [12] was “inactive” in each case. In addition, the outcome in assay [3] and in assay [5] was inactive. Also, the Potency in assay [6] is 29.8 µM (active); in [7] it was 29.8 µM (active); in assay [9], 29.8 µM (active); in [11], 11.9 µM (active).

Consider `C=CCC1([C@@H](C)CCC)C(=O)NC(=O)NC1=O`, for which the Potency result in assay [1], in [2], in [15], in assay [4], in assay [16] and in [17] was “inactive” in each case. For the same compound, the Potency entry in assay [9], in [10], in assay [11], in [12], in assay [13] and in [14] was “inactive” each time. In addition, the compound was called inactive in assay [3] and in assay [5].
